Measured values: PubChem BioAssay AID1159580 (chemical genetic matrix, 2015)
Values joined by “and” are separate entries in the source; they are usually repeats but may differ in a detail not shown here. Equal values may be shown once. The campaign covered roughly 5,500 compounds. About 2,000 (36%) were called active. About 18% were inconclusive and are not listed. Rule as the data show it: active = normalized growth mostly below about 0.91 (no sharp cut-off); inconclusive = no clear call, values can overlap the other calls; inactive = mostly above about 0.92. Some of the results follow.

Experiment: chemical genetic growth profiling, strain panel (AID 1159580);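 also: tested at 20 µM; growth read once vehicle control cultures reached saturation at 30 °C; 1 = growth at the plate median or of vehicle wells; lower values mean less growth of the strain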
Conditions: growth OD

Measured: normalized growth

CC(C)OC(=O)Nc1cccc(Cl)c1
inactive: S. cerevisiae deletion strains, locus YAL013W, strain DEP1, active compounds read low 0.988 | S. cerevisiae deletion strains, locus YBR229C, strain ROT2, active compounds read low 0.979 | S. cerevisiae deletion strains, locus YCL029C, strain bik1, active compounds read low 0.991 | S. cerevisiae deletion strains, locus YDL035C, strain GPR1, active compounds read low 0.966 | S. cerevisiae deletion strains, locus YDL074C, strain BRE1, active compounds read low 0.899 | S. cerevisiae deletion strains, locus YDL101C, strain DUN1, active compounds read low 0.986 | S. cerevisiae deletion strains, locus YDL134C, strain PPH21, active compounds read low 0.973 | S. cerevisiae deletion strains, locus YDL185W, strain tfp1, active compounds read low 0.997 | S. cerevisiae deletion strains, locus YDL192W, strain arf1, active compounds read low 0.995 | S. cerevisiae deletion strains, locus YDR101C, strain arx1, active compounds read low 0.984 | S. cerevisiae deletion strains, locus YDR150W, strain NUM1, active compounds read low 0.992 | S. cerevisiae deletion strains, locus YDR162C, strain NBP2, active compounds read low 0.979 | S. cerevisiae deletion strains, locus YDR318W, strain mcm21, active compounds read low 0.978 | S. cerevisiae deletion strains, locus YDR388W, active compounds read low 0.989 | S. cerevisiae deletion strains, locus YDR502C, strain sam2, active compounds read low 0.973 | S. cerevisiae deletion strains, locus YEL061C, strain CIN8, active compounds read low 0.992 | S. cerevisiae deletion strains, locus YER110C, active compounds read low 0.986 | S. cerevisiae deletion strains, locus YER155C, strain BEM2, active compounds read low 0.987 | S. cerevisiae deletion strains, locus YER167W, strain BCK2, active compounds read low 0.949 | S. cerevisiae deletion strains, locus YGL078C, strain dbp3, active compounds read low 0.997 | S. cerevisiae deletion strains, locus YGL086W, strain mad1, active compounds read low 0.995 | S. cerevisiae deletion strains, locus YGL248W, strain PDE1, active compounds read low 0.962 | S. cerevisiae deletion strains, locus YGR078C, strain PAC10, active compounds read low 0.955 | S. cerevisiae deletion strains, locus YGR135W, strain pre9, active compounds read low 0.969 | S. cerevisiae deletion strains, locus YGR229C, strain SMI1, active compounds read low 0.941 | S. cerevisiae deletion strains, locus YHR030C, strain SLT2, active compounds read low 0.983 and 1.01 | S. cerevisiae deletion strains, locus YHR079C, strain IRE1 (second series), active compounds read low 0.973 | S. cerevisiae deletion strains, locus YHR079C, strain IRE1, active compounds read low 0.975 | S. cerevisiae deletion strains, locus YHR094C, strain hxt1, active compounds read low 0.988 | S. cerevisiae deletion strains, locus YHR129C, strain ARP1, active compounds read low 0.993 | S. cerevisiae deletion strains, locus YHR200W, strain rpn10, active compounds read low 0.985 | S. cerevisiae deletion strains, locus YIL066C, strain RNR3, active compounds read low 0.905 | S. cerevisiae deletion strains, locus YIL073C, strain SPO22, active compounds read low 0.895 | S. cerevisiae deletion strains, locus YIL125W, strain kgd1, active compounds read low 0.992 | S. cerevisiae deletion strains, locus YIR030C, strain dcg1, active compounds read low 0.981 | S. cerevisiae deletion strains, locus YJL095W, strain BCK1, active compounds read low 0.976 and 1 | S. cerevisiae deletion strains, locus YJL134W, strain LCB3, active compounds read low 1.01 | S. cerevisiae deletion strains, locus YJL168C, strain set2, active compounds read low 0.987 | S. cerevisiae deletion strains, locus YJL187C, strain SWE1 (second series), active compounds read low 0.99 | S. cerevisiae deletion strains, locus YJR043C, strain POL32, active compounds read low 1.07 | S. cerevisiae deletion strains, locus YJR066W, strain TOR1, active compounds read low 0.937 | S. cerevisiae deletion strains, locus YJR075W, strain HOC1, active compounds read low 0.994 | S. cerevisiae deletion strains, locus YKL009W, strain mrt4, active compounds read low 0.954 | S. cerevisiae deletion strains, locus YKL068W, active compounds read low 0.997 | S. cerevisiae deletion strains, locus YKL085W, strain MDH1 (second series), active compounds read low 0.991 | S. cerevisiae deletion strains, locus YKL085W, strain MDH1, active compounds read low 0.991 | S. cerevisiae deletion strains, locus YKL190W, strain CNB1, active compounds read low 0.98 | S. cerevisiae deletion strains, locus YKR001C, strain vps1, active compounds read low 0.958 | S. cerevisiae deletion strains, locus YLR039C, strain RIC1, active compounds read low 0.951 | S. cerevisiae deletion strains, locus YLR058C, strain SHM2, active compounds read low 0.987 | S. cerevisiae deletion strains, locus YLR102C, strain apc9, active compounds read low 0.987 | S. cerevisiae deletion strains, locus YLR113W, strain HOG1, active compounds read low 0.87 | S. cerevisiae deletion strains, locus YLR262C, strain YPT6, active compounds read low 0.888 | S. cerevisiae deletion strains, locus YLR268W, strain sec22, active compounds read low 0.99 | S. cerevisiae deletion strains, locus YLR330W, strain CHS5, active compounds read low 0.995 | S. cerevisiae deletion strains, locus YLR342W, strain FKS1 (second series), active compounds read low 0.944 | S. cerevisiae deletion strains, locus YLR371W, strain rom2, active compounds read low 0.974 | S. cerevisiae deletion strains, locus YML016C, strain PPZ1, active compounds read low 0.993 | S. cerevisiae deletion strains, locus YML032C, strain rad52, active compounds read low 0.936 | S. cerevisiae deletion strains, locus YML124C, strain tub3, active compounds read low 0.985 | S. cerevisiae deletion strains, locus YMR078C, strain ctf18, active compounds read low 0.935 | S. cerevisiae deletion strains, locus YMR223W, strain ubp8, active compounds read low 0.959 | S. cerevisiae deletion strains, locus YMR263W, strain SAP30, active compounds read low 0.988 | S. cerevisiae deletion strains, locus YMR307W, strain GAS1, active compounds read low 0.891 | S. cerevisiae deletion strains, locus YNL128W, strain TEP1, active compounds read low 1.01 | S. cerevisiae deletion strains, locus YNL153C, strain GIM3, active compounds read low 0.999 | S. cerevisiae deletion strains, locus YNL183C, strain NPR1, active compounds read low 0.94 | S. cerevisiae deletion strains, locus YNL233W, strain BNI4, active compounds read low 1 | S. cerevisiae deletion strains, locus YNL250W, strain rad50, active compounds read low 0.955 | S. cerevisiae deletion strains, locus YNL271C, strain bni1, active compounds read low 0.976 | S. cerevisiae deletion strains, locus YNL298W, strain CLA4, active compounds read low 0.998 | S. cerevisiae deletion strains, locus YNL322C, strain KRE1, active compounds read low 1 | S. cerevisiae deletion strains, locus YNR052C, strain pop2, active compounds read low 0.985 | S. cerevisiae deletion strains, locus YOL006C, strain TOP1, active compounds read low 0.712 | S. cerevisiae deletion strains, locus YOL012C, strain htz1 0.915 | S. cerevisiae deletion strains, locus YOL147C, strain pex11, active compounds read low 0.98 | S. cerevisiae deletion strains, locus YOR061W, strain CKA2, active compounds read low 0.992 | S. cerevisiae deletion strains, locus YOR069W, strain VPS5, active compounds read low 0.996 | S. cerevisiae deletion strains, locus YOR136W, strain idh2, active compounds read low 0.977 | S. cerevisiae deletion strains, locus YOR144C, strain elg1, active compounds read low 0.987 | S. cerevisiae deletion strains, locus YOR184W, strain ser1, active compounds read low 0.906 | S. cerevisiae deletion strains, locus YOR231W, strain MKK1, active compounds read low 0.985 | S. cerevisiae deletion strains, locus YOR316C, strain cot1, active compounds read low 0.995 | S. cerevisiae deletion strains, locus YPL055C, strain LGE1, active compounds read low 0.955 | S. cerevisiae deletion strains, locus YPL241C, strain CIN2, active compounds read low 0.994 | S. cerevisiae deletion strains, locus YPL256C, strain CLN2, active compounds read low 0.992 | S. cerevisiae deletion strains, locus YPR119W, strain clb2, active compounds read low 0.986 | S. cerevisiae deletion strains, locus YPR141C, strain kar3, active compounds read low 0.995 | S. cerevisiae deletion strains, locus YPR163C, strain tif3, active compounds read low 0.983 | S. cerevisiae deletion strains, locus YPR167C, strain met16, active compounds read low 0.986 | S. cerevisiae deletion strains, strain wtn01, active compounds read low 0.976 | S. cerevisiae strains, strain wild type, active compounds read low 0.997
active: S. cerevisiae deletion strains, locus YBR021W, strain FUR4, active compounds read low 0.821 | S. cerevisiae deletion strains, locus YGR252W, strain gcn5, active compounds read low 0.752 | S. cerevisiae deletion strains, locus YLR418C, strain cdc73, active compounds read low 0.828 | S. cerevisiae deletion strains, locus YNL067W, strain RPL9B, active compounds read low 0.301 | S. cerevisiae deletion strains, locus YNL307C, strain MCK1, active compounds read low 0.863
